# According to PubChem BioAssay (NCATS):
# Where “and” joins values, the source holds several entries; their conditions need not be identical. Equal values may be shown once. Records with an inconclusive call do not appear. Entries that show only a call come without a potency. A number with no mark means an inactive call. Calls of active or inactive are those of the source. Unless noted, calls come from the whole dose curve; as a rule, active = well fitted curve in the direction sought with a large enough effect; inconclusive = small, poorly fitted or top-dose-only effect, or another doubt; inactive = no such curve, though single readings can be large; an effect the other way counts as inactive or inconclusive.
# Tests used:
# [1] = target: Cellular tumor antigen p53 (Homo sapiens) (UniProt P04637); assay: Primary qHTS for small molecule compounds that upregulate eGFP-tagged delta133p53alpha (in N-terminal) cells. (AID 2060322); conditions: NCI-H358 eGFP-delta133p53alpha fluorescence, 24 h; activation: active compounds read high;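 note: cells pre-induced with doxycycline then dosed without doxycycline; series mostly up to about 56 µM; nearly all actives have a fitted effect of over 75% in size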
# In short: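 NCI-H358 cells pre-induced 24 h with 10 ng/ml doxycycline for eGFP-delta133p53alpha, plated dox-free and exposed 24 h at 37C to titrated compounds. Fixed, Hoechst-stained; gated GFP peak intensity by laser scanning cytometry, normalized to DMSO (0%) and 57.5 uM 5-azacytidine (100%).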
# [2] = target: Cellular tumor antigen p53 (Homo sapiens) (UniProt P04637); assay: Primary qHTS for small molecule compounds that upregulate eGFP-tagged delta133p53alpha (in C-terminal) cells. (AID 2060324)
# In short: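 Readout: filtered GFP peak intensity of gated cells (laser scanning cytometer), normalized plate-wise to intraplate controls, DMSO wells = 0% activity. Cells: NCI-H358 D133p53a-eGFP, dox 100 ng/ml 24 h beforehand, then compound 24 h, 37 °C.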
# [3] = target: Aldehyde dehydrogenase, mitochondrial (Homo sapiens) (UniProt P05091); assay: qHTS for Inhibitors of the Aldehyde Dehydrogenase Family (ALDH2) Validation screens (AID 2061302; active = well fitted inhibition curve with a large enough effect; title and protocol of this record describe different tests)
# [4] = target: Retinaldehyde dehydrogenase 3 (Homo sapiens) (UniProt P47895); assay: qHTS for Inhibitors of the Aldehyde Dehydrogenase Family (ALDH1A3) Validation screen (AID 2061312); note: nearly all actives have a fitted effect of over 45% in size
# [5] = BET inhibitor-based combinations targeting novel dependencies in MECOM-rearranged (r) AML: SET-2 cell line (AID 2202231); conditions: SET-2 AML cells viability, CellTiter-Glo luminescence, 48 h; viability: active compounds read low, series mostly up to about 46 µM; note: nearly all actives have a fitted effect of over 35% in size
# In short: (§1)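 Luminescent ATP readout (CellTiter-Glo) after 48 hr drug exposure gives viability. Curves span 11 concentrations and are normalized to DMSO and empty wells. Activity is reported as area under the curve and its Z-transform within each cell line.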
# [6] = BET inhibitor-based combinations targeting novel dependencies in MECOM-rearranged (r) AML: OCI-AML3 cell line (AID 2202232); conditions: Potency: OCI-AML3 viability; note: nearly all actives have a fitted effect of over 35% in size; note: potency is the fitted concentration of half-maximal effect
# In short: as §1
# [7] = BET inhibitor-based combinations targeting novel dependencies in MECOM-rearranged (r) AML: MV-4-11 cell line (AID 2202233); note: nearly all actives have a fitted effect of over 45% in size; note: potency is the fitted concentration of half-maximal effect
# In short: (§2)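 Luminescent ATP readout (CellTiter-Glo, 15 min at room temperature) after 48 hr drug exposure gave viability. Dose-response curves, normalized to DMSO and empty-well controls, were summarized as area under the curve and its mean-centred Z-score.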
# [8] = BET inhibitor-based combinations targeting novel dependencies in MECOM-rearranged (r) AML: HNT-34 cell line (AID 2202234); note: nearly all actives have a fitted effect of over 35% in size
# In short: as §2
# [9] = BET inhibitor-based combinations targeting novel dependencies in MECOM-rearranged (r) AML: AML-194 cell line (AID 2202237; note: nearly all actives have a fitted effect of over 40% in size)
# In short: as §1
# [10] = BET inhibitor-based combinations targeting novel dependencies in MECOM-rearranged (r) AML: UCSD-AML1 cell line (AID 2202235); note: nearly all actives have a fitted effect of over 40% in size; note: potency is the fitted concentration of half-maximal effect
# In short: as §2
# [11] = BET inhibitor-based combinations targeting novel dependencies in MECOM-rearranged (r) AML: AML-191 cell line (AID 2202236; note: nearly all actives have a fitted effect of over 35% in size)
# In short: as §1
# Cellular tumor antigen p53 (Homo sapiens), sequence (P04637 whole entry, looked up): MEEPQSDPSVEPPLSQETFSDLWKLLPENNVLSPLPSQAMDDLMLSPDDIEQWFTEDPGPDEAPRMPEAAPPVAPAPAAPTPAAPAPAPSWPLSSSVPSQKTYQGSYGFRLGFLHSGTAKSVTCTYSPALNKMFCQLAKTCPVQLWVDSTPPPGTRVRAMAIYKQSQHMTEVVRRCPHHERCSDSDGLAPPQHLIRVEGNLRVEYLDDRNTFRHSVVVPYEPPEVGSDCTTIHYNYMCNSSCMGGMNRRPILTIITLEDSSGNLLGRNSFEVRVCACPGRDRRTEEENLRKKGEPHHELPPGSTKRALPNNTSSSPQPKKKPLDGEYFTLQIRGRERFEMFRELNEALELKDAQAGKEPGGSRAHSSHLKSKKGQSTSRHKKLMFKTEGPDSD
Compound,activation [1],Potency [2],Potency [3],Potency [4],viability [5] [%],Potency [6],Potency [7],Potency [8],Potency [9],Potency [10],Potency [11]
COc1ccc(C2CNC(=O)C2)cc1OC1CCCC1 (stereo not drawn),8.47% and 29.3%,inactive,inactive,inactive,119,inactive,inactive,inactive,inactive,–,–
CC(C)(C)NCC(O)c1ccc(O)c(CO)c1 (stereo not drawn),-7.9% and 9.21% and -24.1%,inactive,inactive,inactive,115,inactive,inactive,inactive,inactive,–,–
CN[C@H](CC(C)C)C(=O)N[C@H]1C(=O)N[C@@H](CC(N)=O)C(=O)N[C@H]2C(=O)N[C@H]3C(=O)N[C@H](C(=O)N[C@H](C(=O)O)c4cc(O)cc(O)c4-c4cc3ccc4O)[C@H](O)c3ccc(c(Cl)c3)Oc3cc2cc(c3O[C@@H]2O[C@H](CO)[C@@H](O)[C@H](O)[C@H]2O[C@H]2C[C@](C)(N)[C@H](O)[C@H](C)O2)Oc2ccc(cc2Cl)[C@H]1O,-2.02%,inactive,inactive,inactive,117,–,inactive,–,inactive,inactive,inactive
CN1CCC(=C2c3ccccc3CC(=O)c3sccc32)CC1,59.8% and 8.47% and -42.7%,inactive,inactive,inactive,112,18.6 µM (active),–,–,inactive,inactive,inactive
Cc1ccc(N(CC2=NCCN2)c2cccc(O)c2)cc1,-15.3% and 15.9%,inactive,inactive,inactive,97.5,–,26.3 µM (active),–,–,23.5 µM (active),–
